From PubChem BioAssay
Calls of active or inactive are those of the source. Unless noted, the rule behind the calls is not given here.

Experiments:
[1] = system: Wnt5a (protein binding on small-molecule microarray); experiment: small molecules binding Wnt5a protein – biophysical, small-molecule microarray, 635/667 nm fluorescence, primary screen (AID 1142); details: 635 nm fluorescence, higher = more signal;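 note: fluorescence read at 667 nm with signal to noise per printed feature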
[2] = ATP-based viability of Huh7 replicon cells – cell-based, CellTiter-Glo luminescence, basal, 48 h, cytotoxicity control for HCV replication inhibitor project, primary screen (AID 1143); details: higher = more signal, called active from +8 up or from −8 down;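 note: Huh7 hepatoma cells carrying a hepatitis C replication reporter with no stimulus; test concentration not given here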
[3] = Pseudomonas biofilm growth suppression – PAO1 strain, BacTiter-Glo luminescence, LB-PBS, primary screen (AID 1144); details: P. aeruginosa PAO1 biofilm, 12 h, higher = more signal
[4] = basal CRE-LacZ reporter activity in PC12 – cell-based, unstimulated, primary screen (AID 1145); details: no forskolin, luminescence, 4.5 h, higher = more signal, called active from +8 up or from −8 down
[5] = forskolin-driven CRE-LacZ activity in PC12 – cell-based, CRE-LacZ reporter, forskolin-stimulated, primary screen (AID 1146); details: luminescence, 4.5 h, higher = more signal, called active from +8 up or from −8 down;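 note: PC12 cells with 6xCRE LacZ reporter stimulated by forskolin 10 µM; beta-galactosidase reporter signal reflecting CREB driven transcription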
[6] = target: Streptavidin (Streptomyces avidinii) (UniProt P22629); experiment: compounds binding control protein streptavidin – biophysical, small-molecule microarray, 635/667 nm fluorescence, artefact control for SMM compound annotation, primary screen (AID 1147); details: higher = more signal;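 note: signal reflects streptavidin binding to arrayed compounds as a control protein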
Chain of Streptavidin (Streptomyces avidinii) (P22629 whole entry, looked up): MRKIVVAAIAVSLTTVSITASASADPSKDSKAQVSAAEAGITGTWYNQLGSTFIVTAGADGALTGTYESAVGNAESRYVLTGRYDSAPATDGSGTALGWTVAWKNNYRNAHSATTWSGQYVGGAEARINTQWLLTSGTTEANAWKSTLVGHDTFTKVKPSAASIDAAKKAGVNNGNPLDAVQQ

[7] = probe aInhba binding on compound microarray – biochemical, small-molecule microarray, 635/667 nm fluorescence, primary screen (AID 1148); details: higher = more signal;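 note: score merges 667nm spot fluorescence with signal-to-noise for antibody binding to printed compounds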
[8] = target: Torsin-1A (Homo sapiens) (UniProt O14656); experiment: TOR1A wild-type binding on microarray – cell lysate, small-molecule microarray, lysate, 635/667 nm, primary screen (AID 1149); details: COS7 hTOR1A-WT lysate, 635 nm fluorescence, higher = more signal
Chain of Torsin-1A (Homo sapiens) (O14656 whole entry, looked up): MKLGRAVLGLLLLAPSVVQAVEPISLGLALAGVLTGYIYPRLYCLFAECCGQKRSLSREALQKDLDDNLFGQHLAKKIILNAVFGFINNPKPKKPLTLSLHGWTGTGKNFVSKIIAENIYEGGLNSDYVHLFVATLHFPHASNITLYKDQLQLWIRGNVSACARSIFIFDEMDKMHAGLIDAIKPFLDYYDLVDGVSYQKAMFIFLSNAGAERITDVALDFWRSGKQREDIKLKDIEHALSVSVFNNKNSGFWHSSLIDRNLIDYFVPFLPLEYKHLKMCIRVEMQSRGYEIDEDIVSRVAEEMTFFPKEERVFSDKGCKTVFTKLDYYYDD

[9] = target: Torsin-1A (Homo sapiens) (UniProt O14656); experiment: torsin A mutant lysate binding on microarrays – cell lysate, small-molecule microarray, COS7 lysate, 635/667 nm fluorescence, primary screen (AID 1150); details: COS7 hTOR1A mutant lysate, 635 nm fluorescence, higher = more signal;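 note: score pools 667 nm emission and signal to noise measuring lysate protein binding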
[10] = system: Sonic hedgehog protein (Shh); experiment: Sonic hedgehog microarray binding compounds – biochemical, small-molecule microarray, 635/667 nm fluorescence, primary screen (AID 1151); details: 635 nm fluorescence, higher = more signal;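 note: Shh protein binding to compounds spotted on small-molecule microarray slides; score combines spot fluorescence intensity with signal-to-noise across triplicate slides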
[11] = optical density shifts of acrAB sulA E. coli – strain DRC41, OD650, 48 h, E. coli filamentation inducer project, primary screen (AID 1152); details: higher = more signal, called active from +8 up or from −8 down;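 note: E. coli MC1000 strain DRC41 lacking acrAB efflux pump and sulA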
[12] = probe aLefty1 binding on compound microarray – biochemical, small-molecule microarray, 635/667 nm fluorescence, primary screen (AID 1153); details: higher = more signal;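 note: score merges spot fluorescence with signal-to-noise ratio from the scanned slide images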
[13] = plasmodial surface anion channel blockers, osmotic lysis – cell-based, P. falciparum Indochina, OD700, 1 h, primary screen (AID 1154); details: P. falciparum Indochina infected RBC osmotic lysis, higher = more signal, called active from +8 up or from −8 down
[14] = plasmodial surface anion channel blockers, osmotic lysis – cell-based, P. falciparum Indochina, OD700, 2 h, primary screen (AID 1155);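 note: lysis reports solute entry through the parasite surface anion channel PSAC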; details: P. falciparum Indochina infected erythrocytes, higher = more signal, called active from +8 up or from −8 down
[15] = changes in parasitized red cell lysis, either direction – P. falciparum Indochina, OD700, 3 h, PSAC antagonist project, primary screen (AID 1156); details: P. falciparum-infected erythrocytes, osmotic lysis, higher = more signal, called active from +8 up or from −8 down
[16] = plasmodial surface anion channel blockers, osmotic lysis – cell-based, P. falciparum Indochina, OD700, 18 h, primary screen (AID 1157); details: P. falciparum Indochina infected erythrocytes, osmotic lysis OD700, 18 h; higher = more signal, called active from +8 up or from −8 down
[17] = S6 kinase pathway phospho-S6 level changes – cell-based, A549, cytoblot, luminescence, serum-stimulated, primary screen (AID 1158); details: 5 h, higher = more signal;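 note: serum-stimulated A549 lung adenocarcinoma cells; signal is phosphorylated S6 detected by cytoblot immunostaining with HRP secondary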
[18] = target: NADPH oxidase 2 (Homo sapiens) (UniProt P04839); experiment: compounds shifting NOX2 Amplex Red fluorescence – cell-based, HEK293-NOX2, PMA-stimulated, NOX inhibitor project, primary screen (AID 1159); details: 45 min, higher = more signal, called active from +8 up or from −8 down; note: test concentration not given here
Chain of NADPH oxidase 2 (Homo sapiens) (P04839 whole entry, looked up): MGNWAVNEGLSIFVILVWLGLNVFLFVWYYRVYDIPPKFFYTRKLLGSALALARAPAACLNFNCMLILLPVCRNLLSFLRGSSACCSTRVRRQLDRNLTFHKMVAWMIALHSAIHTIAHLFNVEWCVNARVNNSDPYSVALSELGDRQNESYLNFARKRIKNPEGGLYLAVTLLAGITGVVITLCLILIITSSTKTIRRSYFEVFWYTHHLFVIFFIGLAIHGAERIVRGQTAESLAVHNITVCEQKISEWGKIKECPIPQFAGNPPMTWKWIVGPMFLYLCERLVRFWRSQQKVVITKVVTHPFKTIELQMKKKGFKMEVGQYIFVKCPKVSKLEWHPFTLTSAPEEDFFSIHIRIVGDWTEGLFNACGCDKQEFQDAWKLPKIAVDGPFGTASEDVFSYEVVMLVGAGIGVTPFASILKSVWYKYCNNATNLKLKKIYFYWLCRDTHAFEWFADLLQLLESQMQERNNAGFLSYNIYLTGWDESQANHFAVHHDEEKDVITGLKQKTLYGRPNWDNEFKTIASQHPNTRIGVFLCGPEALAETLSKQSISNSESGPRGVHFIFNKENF

[19] = target: NADPH oxidase 4 (Homo sapiens) (UniProt Q9NPH5); experiment: compounds shifting NOX4 Amplex Red fluorescence – cell-based, HEK293-NOX4, tetracycline-induced, NOX inhibitor project, primary screen (AID 1160); details: HEK293-NOX4, Amplex Red H2O2 fluorescence, 45 min; higher = more signal, called active from +8 up or from −8 down
Chain of NADPH oxidase 4 (Homo sapiens) (Q9NPH5 whole entry, looked up): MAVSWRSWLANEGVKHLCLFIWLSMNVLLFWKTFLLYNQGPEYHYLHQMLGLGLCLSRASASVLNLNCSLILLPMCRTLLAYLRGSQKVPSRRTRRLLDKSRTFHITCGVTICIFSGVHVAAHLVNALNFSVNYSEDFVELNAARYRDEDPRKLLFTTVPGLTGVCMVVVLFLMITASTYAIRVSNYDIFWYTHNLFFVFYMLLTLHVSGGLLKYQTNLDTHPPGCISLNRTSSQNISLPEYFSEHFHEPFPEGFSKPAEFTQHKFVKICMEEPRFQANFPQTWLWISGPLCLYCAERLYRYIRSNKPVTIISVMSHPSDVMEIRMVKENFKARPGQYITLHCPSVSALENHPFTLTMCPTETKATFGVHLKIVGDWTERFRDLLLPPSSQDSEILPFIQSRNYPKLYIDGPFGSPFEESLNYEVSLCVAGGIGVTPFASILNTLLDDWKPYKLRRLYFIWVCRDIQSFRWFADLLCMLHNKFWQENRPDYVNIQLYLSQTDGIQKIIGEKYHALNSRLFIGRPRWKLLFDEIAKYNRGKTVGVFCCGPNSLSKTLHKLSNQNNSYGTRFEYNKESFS

[20] = target: NADPH oxidase 5 (Homo sapiens) (UniProt Q96PH1); experiment: compounds shifting NOX5 Amplex Red fluorescence – cell-based, HEK293-NOX5, NOX inhibitor project, primary screen (AID 1161); details: HEK293-NOX5, ionomycin, 45 min, higher = more signal
Chain of NADPH oxidase 5 (Homo sapiens) (Q96PH1 whole entry, looked up): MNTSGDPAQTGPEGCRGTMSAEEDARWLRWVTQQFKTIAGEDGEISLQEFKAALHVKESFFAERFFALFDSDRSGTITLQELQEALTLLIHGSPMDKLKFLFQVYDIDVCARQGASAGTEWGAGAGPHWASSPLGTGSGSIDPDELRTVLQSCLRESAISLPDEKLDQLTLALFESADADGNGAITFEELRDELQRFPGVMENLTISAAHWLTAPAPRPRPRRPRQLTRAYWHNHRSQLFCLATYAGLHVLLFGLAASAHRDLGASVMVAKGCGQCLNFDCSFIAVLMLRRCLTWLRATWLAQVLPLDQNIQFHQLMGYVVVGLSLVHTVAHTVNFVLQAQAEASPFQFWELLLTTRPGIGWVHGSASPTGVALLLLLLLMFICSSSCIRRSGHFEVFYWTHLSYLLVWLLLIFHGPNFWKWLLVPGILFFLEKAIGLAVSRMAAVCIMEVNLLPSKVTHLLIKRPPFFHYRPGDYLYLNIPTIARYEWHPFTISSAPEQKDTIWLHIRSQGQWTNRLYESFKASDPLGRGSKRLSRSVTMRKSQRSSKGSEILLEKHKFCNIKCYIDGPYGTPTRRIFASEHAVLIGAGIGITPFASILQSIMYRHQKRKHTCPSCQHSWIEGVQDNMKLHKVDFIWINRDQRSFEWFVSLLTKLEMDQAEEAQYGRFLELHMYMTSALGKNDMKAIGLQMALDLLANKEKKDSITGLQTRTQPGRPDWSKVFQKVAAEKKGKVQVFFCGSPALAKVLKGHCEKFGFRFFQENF

| SMILES | composite z-score [1] | z-score [2] | z-score [3] | z-score [4] | z-score [5] | composite z-score [6] | composite z-score [7] | composite z-score [8] | composite z-score [9] | composite z-score [10] | z-score [11] | composite z-score [12] | z-score [13] | z-score [14] | z-score [15] | z-score [16] | z-score [17] | z-score [18] | z-score [19] | z-score [20] |
| --- | --- | --- | --- | --- | --- | --- | --- | --- | --- | --- | --- | --- | --- | --- | --- | --- | --- | --- | --- | --- |
| COCCCNC(=O)[C@@]1(Sc2ccc(C)cc2)CC(=O)N(Cc2cc(C(F)(F)F)cc(C(F)(F)F)c2)[C@@H]1c1ccc(CO)cc1 | 0.0054 | -0.418 (inactive) | 0.126 (inactive) | 0.506 (inactive) | -1.15 (inactive) | 0.072 | 0.0111 | 1.27 | 0.389 | 1.68 | 0.154 (inactive) | -0.0559 | 0.603 (inactive) | 0.591 (inactive) | 1.03 (inactive) | 0.302 (inactive) | -0.103 | 0.242 (inactive) | 0.521 (inactive) | 0.581 |
| CN1C(=O)C2C=CC(C(O)C3CCCCC3)N(N3CCCCC3)C2C1=O (stereo not given) | 0.341 | 0.505 (inactive) | -0.416 (inactive) | -0.326 (inactive) | 0.158 (inactive) | 0.842 | 0.268 | 0.221 | 0.579 | 0.875 | -0.898 (inactive) | 0.493 | 0.0569 (inactive) | 0.257 (inactive) | 0.42 (inactive) | 1.27 (inactive) | -0.659 | -0.407 (inactive) | 0.674 (inactive) | -0.23 |
| O=C(NC1CC1)[C@@H]1c2ccccc2C(=O)N(Cc2ccccc2)[C@H]1c1ccc(CO)cc1 | 0.336 | -0.878 (inactive) | -0.55 (inactive) | -0.825 (inactive) | -1.22 (inactive) | -0.928 | 0.0111 | -0.892 | -0.665 | 0.443 | 0.651 (inactive) | 0.0191 | 2.58 (inactive) | 0.258 (inactive) | 1.38 (inactive) | 0.0604 (inactive) | 0.666 | -0.962 (inactive) | 0.623 (inactive) | -1.52 |
| COCCOC(=O)N1C(=O)[C@@]2(c3cc(C#CC4=CCCCC4)ccc31)[C@H](c1ccc(O)cc1)N1[C@H](c3ccccc3)[C@H](c3ccccc3)OC(=O)[C@H]1[C@@H]2C(=O)Nc1nc2ccccc2s1 | 0.365 | -0.799 (inactive) | -0.424 (inactive) | 0.476 (inactive) | 2.17 (inactive) | 1.18 | 0.52 | 0.776 | 0.89 | 1.73 | -0.567 (inactive) | 0.571 | 2.09 (inactive) | 1.76 (inactive) | 0.599 (inactive) | 1.81 (inactive) | -0.507 | 1.55 (inactive) | -0.0515 (inactive) | 0.897 |
| C=CCOC(=O)[C@H]1[C@@H]2C(=O)O[C@@H](c3ccccc3)[C@@H](c3ccccc3)N2[C@@H](c2ccc(OCCOC(=O)[C@H]3C[C@H]4C(=O)N[C@@H](Cc5ccccc5)C(=O)N4[C@H]3c3ccc(O)cc3)cc2)[C@]12C(=O)Nc1ccc(I)cc12 | 0.72 | -0.918 (inactive) | -0.707 (inactive) | 1.09 (inactive) | 0.204 (inactive) | 0.133 | -0.0567 | 0.586 | 0.691 | 2.32 | -0.783 (inactive) | -0.0162 | 4.04 (inactive) | 2.09 (inactive) | 0.28 (inactive) | 1.06 (inactive) | -0.481 | 2.07 (inactive) | 1.18 (inactive) | 2.35 |
| CCOC(=O)C1=CC[C@@H](c2ccc([N+](=O)[O-])cc2)N(S(=O)(=O)c2ccc(C)cc2)[C@H]1c1ccccc1 | 0.503 | -1.36 (inactive) | -0.41 (inactive) | 0.182 (inactive) | 0.147 (inactive) | 1.57 | 0.165 | 0.149 | 0.763 | 1.39 | -0.785 (inactive) | 0.206 | 2.13 (inactive) | 1.6 (inactive) | 0.106 (inactive) | 0.903 (inactive) | -0.543 | 1.46 (inactive) | 1.1 (inactive) | 1.43 |
| C=CCOC(=O)[C@@H]1[C@H]2C(=O)O[C@H](c3ccccc3)[C@H](c3ccccc3)N2[C@H](c2ccc(OCCOC(=O)[C@H]3C[C@H]4C(=O)N[C@@H](CC(C)C)C(=O)N4[C@H]3c3ccc(O)cc3)cc2)[C@@]12C(=O)Nc1ccc(I)cc12 | 0.504 | -0.141 (inactive) | 0.0488 (inactive) | 0.277 (inactive) | -1.14 (inactive) | 0.324 | -0.102 | 1.33 | 1.33 | 1.97 | 0.715 (inactive) | 0.0278 | 2.42 (inactive) | 1.47 (inactive) | 0.946 (inactive) | 0.792 (inactive) | 0.171 | 1.75 (inactive) | 1.66 (inactive) | 1.36 |
| COC(=O)Cn1c(C(=O)N2CCCC2)cc2c1C[C@H]1CN(C(=O)c3ccccc3)[C@@](Cc3ccc(F)cc3)(C(=O)OC)[C@@H]21 | -0.164 | -1.83 (inactive) | -0.288 (inactive) | -0.182 (inactive) | 0.105 (inactive) | 1.59 | -0.123 | 0.895 | -0.137 | -0.271 | -0.246 (inactive) | -0.041 | 1.32 (inactive) | -0.428 (inactive) | -0.865 (inactive) | -1.71 (inactive) | 3.59 | 0.215 (inactive) | 1.31 (inactive) | -1.46 |
| O=c1cccc(-c2ccc(C(F)(F)F)cc2)o1 | -0.281 | 0.421 (inactive) | 0.634 (inactive) | -0.275 (inactive) | -0.145 (inactive) | -0.43 | -0.0963 | -0.848 | -0.476 | -0.559 | -1.06 (inactive) | -0.103 | 20.1 (active) | 3.36 (inactive) | -1.13 (inactive) | 1.1 (inactive) | -0.564 | 0.584 (inactive) | -2.27 (inactive) | -0.246 |
